The source of these data is PubChem BioAssay (NCATS).

Calls of active or inactive are those of the source. Entries that show only a call come without a potency. Calls come from the whole dose curve; as a rule, active = well fitted curve in the direction sought with a large enough effect; inconclusive = small, poorly fitted or top-dose-only effect, or another doubt; inactive = no such curve, though single readings can be large or run the other way.
Potency is the fitted concentration of half-maximal effect.

A short description of this test: Cellular Toxicity (caspase-3) BJ (AID 658). The settings on record: BJ fibroblasts, luminescence; Potency: caspase-3 activation; series mostly up to 91.7 µM. The source says: NIH Chemical Genomics Center [NCGC]
NIH Molecular Libraries Screening Centers Network [MLSCN]
National Institutes of Environmental Health Sciences [NIEHS]
National Toxicology Program [NTP]
We have developed a 1536-well cell-based assay for quantitative high throughput screening (qHTS) against a number of cell lines to determine in vitro caspase 3/7 activity of small molecules. This particular assay uses BJ cell line which is derived from normal human foreskin fibroblast.
NCGC Assay Protocol Summary:
The Caspase-Glo 3/7 assay (Promega) is a homogeneous method to measure caspase-3 and caspase-7 activities in cultured cells. The quantitation of caspase 3/7 activity is based on the cleavage of a peptide-aminoluciferin substrate. After caspase cleaves the substrate the free aminoluciferin is liberated and serves as the substrate of luciferase, which generates the light. The luminescent signal is proportional to amount of caspase 3/7 activity present.
Using the Caspase-Glo 3/7 assay, the amount of caspase 3/7 activity was measured in the BJ cell line with complete culture medium following compound treatment for 16 hours. The assay was performed in opaque white 1536-well plates. In the screen, staurosporine and tamoxifen were used as positive controls. Library compounds were measured for their ability to cause the activation of caspase 3/7 in the cell line, as reflected by an increase in luminescence signal, in a concentration-dependent manner. Data were normalized to the controls for basal activity (DMSO only) and 100% stimulation (10 uM staurosporine). AC50 values were determined from concentration-response data modeled with the standard Hill equation.
qHTS protocol for caspase 3/7 assay in the BJ cells
[Step] [Parameter] [Value] [Description]
1. Reagent; 5 uL; 1000 the BJ cells/well
2. Time; 5 hr; 37 °C incubation
4. Controls; 23 nL; Tamoxifen 0.23 uM to 100 uM & staurosporine 1.4 pM to 100 uM
5. Time; 16 hr; 37 °C incubation
6. Reagent; 5 uL; Caspase-Glo 3/7 reagent
7. Time; 1 hr; Room Temperature
8. Detection; Luminescence; Viewlux plate reader
Keywords: caspase 3/7, apoptosis, the BJ cell line, luminescence, NTPHTS, NTPHTS_NCGC, NIEHS, EPA, DSSTox, MLSMR, MLSCN, NIH Roadmap, qHTS, NCGC
Consider `NNC(N)=O`, for which the Potency result is “inactive”.
Consider `[O]=[Cd]`, for which the Potency entry was “inactive”.
Take `C[C@H]1CC[C@@H]2[C@@H](C)[C@H]3[C@H](C[C@H]4[C@@H]5CC=C6CC(O[C@@H]7O[C@H](CO)[C@H](O)[C@H](O[C@@H]8O[C@H](CO)[C@@H](O)[C@H](O)[C@H]8O)[C@H]7O[C@H]7O[C@@H](C)[C@H](O)[C@@H](O)[C@H]7O)CC[C@]6(C)[C@H]5CC[C@]34C)N2C1` (stereo partly specified): the Potency entry was “inactive”.
With `Clc1ccccc1Cl` the entry was “inactive”; with `O=[N+]([O-])c1ccccc1`, “inactive”; with `CCCCCCCCOC(=O)c1ccccc1C(=O)OCCCCCCCC`, “inactive”.
With `O=C1CCO1` the entry was “inactive”.
With `COc1ccc2c(c1OC)C(=O)OC2C1c2cc3c(cc2CCN1C)OCO3` (stereo unspecified) the entry was “inactive”.
In the case of `O=C1C2CC=CCC2C(=O)N1SC(Cl)(Cl)Cl` (stereo unspecified), the Potency result was “inactive”.
The same measure for `ClC(Cl)(Cl)Cl`: “inactive”; for `CC(C)(C)c1cc(O)ccc1O`: “inactive”.
Take `C=CCN=C=S`: the Potency entry is “inactive”.
`CCCCCl`: the Potency entry was “inactive”.
The same measure for `COC1=CC(=O)O[C@@H](/C=C/c2ccccc2)C1`: “inactive”; for `[Cl-].[Cl-].[Hg+2]`: “inactive”.
In the case of `CC(C)CCON=O`, the Potency result is “inactive”.
`C[C@]12CCC(=O)C[C@@H]1CC[C@@H]1[C@@H]2CC[C@]2(C)[C@@H](O)CC[C@@H]12`: the Potency result was “inactive”.
Consider `ClCC1CO1` (stereo unspecified), for which the Potency entry was “inactive”.
Regarding `CC(C)Nc1ccc(Nc2ccccc2)cc1`, the Potency entry was “inactive”.
Consider `Oc1cc(Cl)c(Cl)cc1Cl`, for which the Potency result was “inactive”.
`C[C@H]1CCC[C@H](O)CCCCCc2cc(O)cc(O)c2C(=O)O1`: the Potency entry is “inactive”.
On to `O=CC=O`, for which the Potency entry was “inactive”.
In the case of `O=C(O)C(Cl)(Cl)Cl`, the Potency result is “inactive”.
As for `ClC=C(Cl)Cl`, the Potency entry was “inactive”.
With `[O]=[Cr](=[O])([OH])[O][Cr](=[O])(=[O])[OH]` the figure was 15.8 µM (active); with `O=Cc1ccco1`, “inactive”.
With `O=C/C=C/c1ccccc1` the entry was “inactive”; with `CCOC(=O)c1ccccc1C(=O)OCC`, “inactive”.
Take `O=C1C=CC(=O)C=C1`: the Potency entry is “inactive”.
For `O=[N+]([O-])c1ccc(F)c([N+](=O)[O-])c1`, the Potency result is “inactive”.
Regarding `S=C=S`, the Potency result was “inactive”.
